# Test results as given in PMC7862700, “An all-to-all approach to the identification of sequence-specific readers for epigenetic DNA modifications on cytosine”.
# Experiments:
# Experiment in all cases: DAPPL (digital affinity profiling via proximity ligation, sequencing); 10 mM Tris-HCl pH 7.5, 50 mM NaCl, 1 mM DTT, 4% glycerol, room temperature, 30 min; GST-TFs on glutathione beads, 16-mer random dsDNA library, 0.1% formaldehyde crosslink after washing; high values mean tight binding
# FLI1 = target: T1, FLI1 (Homo sapiens, UniProt Q01543 1-452); details: protein: recombinant; tags: N-terminal GST; dsDNA, one strand shown
# T1 sequence: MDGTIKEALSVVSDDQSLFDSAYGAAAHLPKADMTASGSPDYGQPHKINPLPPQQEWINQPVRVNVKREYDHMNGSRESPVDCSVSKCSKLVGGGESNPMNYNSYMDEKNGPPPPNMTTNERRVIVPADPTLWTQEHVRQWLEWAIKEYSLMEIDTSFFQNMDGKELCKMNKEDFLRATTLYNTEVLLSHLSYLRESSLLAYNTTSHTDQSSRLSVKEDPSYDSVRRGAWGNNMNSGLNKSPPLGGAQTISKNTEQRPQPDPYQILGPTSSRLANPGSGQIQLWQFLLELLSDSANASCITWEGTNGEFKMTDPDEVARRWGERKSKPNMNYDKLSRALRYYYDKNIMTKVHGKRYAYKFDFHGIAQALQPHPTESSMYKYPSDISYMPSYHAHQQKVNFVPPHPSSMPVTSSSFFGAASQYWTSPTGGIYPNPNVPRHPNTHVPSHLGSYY
# In short: (§1)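 Each value of binding signal is a hexamer's read frequency for a factor divided by the same hexamer's frequency in the tag-only sample. Barcoded, bead-captured GST fusions of human transcription factors made in yeast were pooled with that sample and incubated with 200 nmole of a random double-stranded 16-mer DNA library in Tris/NaCl/DTT/glycerol buffer at room temperature for 30 min. Washing, 0.1% formaldehyde crosslinking, proximity ligation, PCR and Illumina NextSeq500 sequencing followed.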
# ELK1 = target: T2, ELK1 (Homo sapiens, UniProt P19419 1-428); details: protein: recombinant; tags: N-terminal GST; dsDNA, one strand shown
# T2 sequence: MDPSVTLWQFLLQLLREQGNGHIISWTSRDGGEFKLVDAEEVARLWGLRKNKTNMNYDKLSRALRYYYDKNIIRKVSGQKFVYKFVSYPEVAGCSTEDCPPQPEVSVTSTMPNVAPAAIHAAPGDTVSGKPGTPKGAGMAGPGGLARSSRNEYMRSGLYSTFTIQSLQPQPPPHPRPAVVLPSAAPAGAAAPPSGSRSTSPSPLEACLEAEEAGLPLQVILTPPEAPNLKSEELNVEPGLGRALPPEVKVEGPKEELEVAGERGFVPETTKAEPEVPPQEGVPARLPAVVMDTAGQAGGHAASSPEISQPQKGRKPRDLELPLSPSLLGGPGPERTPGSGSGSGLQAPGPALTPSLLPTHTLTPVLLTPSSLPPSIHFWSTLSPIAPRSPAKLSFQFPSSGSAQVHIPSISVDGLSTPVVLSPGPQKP
# In short: as §1
# GABPA = target: T3, GABPA (Homo sapiens, UniProt Q06546 1-454); details: protein: recombinant; tags: N-terminal GST; dsDNA, one strand shown
# T3 sequence: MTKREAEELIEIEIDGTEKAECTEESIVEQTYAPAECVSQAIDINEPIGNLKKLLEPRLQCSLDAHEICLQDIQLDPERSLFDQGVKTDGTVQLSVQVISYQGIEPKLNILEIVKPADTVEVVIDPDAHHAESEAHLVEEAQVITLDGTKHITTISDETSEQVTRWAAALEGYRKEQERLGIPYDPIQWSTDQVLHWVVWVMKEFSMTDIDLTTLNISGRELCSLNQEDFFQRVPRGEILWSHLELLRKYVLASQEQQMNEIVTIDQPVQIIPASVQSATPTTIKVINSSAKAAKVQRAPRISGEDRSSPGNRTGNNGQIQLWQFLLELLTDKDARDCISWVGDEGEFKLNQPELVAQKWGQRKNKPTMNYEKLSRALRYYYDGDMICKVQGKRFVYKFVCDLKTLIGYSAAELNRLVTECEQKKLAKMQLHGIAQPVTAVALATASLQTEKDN
# In short: as §1
# ERG = target: T4, ERG (Homo sapiens, UniProt P11308 1-479); details: protein: recombinant; tags: N-terminal GST; dsDNA, one strand shown
# T4 sequence: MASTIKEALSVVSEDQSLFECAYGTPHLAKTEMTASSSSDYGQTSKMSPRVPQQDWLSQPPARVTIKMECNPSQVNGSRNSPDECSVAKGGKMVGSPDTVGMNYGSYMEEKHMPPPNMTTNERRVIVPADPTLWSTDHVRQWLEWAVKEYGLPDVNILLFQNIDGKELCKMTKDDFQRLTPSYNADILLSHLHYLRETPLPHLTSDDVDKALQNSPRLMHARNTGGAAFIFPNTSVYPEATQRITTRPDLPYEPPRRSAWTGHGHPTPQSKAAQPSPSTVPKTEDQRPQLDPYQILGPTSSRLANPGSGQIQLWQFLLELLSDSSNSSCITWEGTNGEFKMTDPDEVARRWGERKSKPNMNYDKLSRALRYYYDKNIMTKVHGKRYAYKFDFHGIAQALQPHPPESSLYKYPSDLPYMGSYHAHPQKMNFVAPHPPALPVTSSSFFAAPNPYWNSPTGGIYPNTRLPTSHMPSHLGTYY
# In short: as §1
# ELF1 = ELF1 (Homo sapiens, UniProt P32519 1-619); details: protein: recombinant; tags: N-terminal GST; dsDNA, one strand shown
# ELF1, sequence (P32519 whole entry): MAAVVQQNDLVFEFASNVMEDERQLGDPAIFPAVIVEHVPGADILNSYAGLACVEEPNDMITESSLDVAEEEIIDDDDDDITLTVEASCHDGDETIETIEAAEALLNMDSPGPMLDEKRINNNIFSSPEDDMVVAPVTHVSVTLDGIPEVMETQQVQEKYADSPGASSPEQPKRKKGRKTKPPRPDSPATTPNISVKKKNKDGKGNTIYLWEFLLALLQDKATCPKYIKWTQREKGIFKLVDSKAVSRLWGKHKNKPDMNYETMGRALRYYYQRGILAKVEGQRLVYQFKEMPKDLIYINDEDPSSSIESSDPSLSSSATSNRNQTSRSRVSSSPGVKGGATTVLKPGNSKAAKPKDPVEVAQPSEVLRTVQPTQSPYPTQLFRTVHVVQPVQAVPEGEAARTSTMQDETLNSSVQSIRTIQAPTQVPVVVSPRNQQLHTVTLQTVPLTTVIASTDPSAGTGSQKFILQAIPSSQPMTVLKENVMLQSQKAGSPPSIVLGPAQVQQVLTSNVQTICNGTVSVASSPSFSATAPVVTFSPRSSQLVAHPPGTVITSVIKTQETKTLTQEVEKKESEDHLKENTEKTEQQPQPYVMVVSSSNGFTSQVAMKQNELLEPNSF
# In short: as §1
# EHF = target: T5, EHF (Homo sapiens, UniProt Q9NZC4 1-300); details: protein: recombinant; tags: N-terminal GST; dsDNA, one strand shown
# T5 sequence: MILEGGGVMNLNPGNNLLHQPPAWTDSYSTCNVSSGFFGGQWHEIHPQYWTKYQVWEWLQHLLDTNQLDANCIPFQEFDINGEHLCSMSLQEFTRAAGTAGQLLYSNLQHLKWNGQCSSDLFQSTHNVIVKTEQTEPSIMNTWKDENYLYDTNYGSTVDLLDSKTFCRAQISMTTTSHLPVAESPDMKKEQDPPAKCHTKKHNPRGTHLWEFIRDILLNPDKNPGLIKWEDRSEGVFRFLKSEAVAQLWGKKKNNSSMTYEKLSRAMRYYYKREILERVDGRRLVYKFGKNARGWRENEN
# In short: as §1
# SPI1 = SPI1 (Homo sapiens, UniProt P17947 1-270); details: protein: recombinant; tags: N-terminal GST; dsDNA, one strand shown
# In short: as §1
# SPIB = SPIB (Homo sapiens, UniProt Q01892 1-262); details: protein: recombinant; tags: N-terminal GST; dsDNA, one strand shown
# SPIB, sequence (Q01892 whole entry): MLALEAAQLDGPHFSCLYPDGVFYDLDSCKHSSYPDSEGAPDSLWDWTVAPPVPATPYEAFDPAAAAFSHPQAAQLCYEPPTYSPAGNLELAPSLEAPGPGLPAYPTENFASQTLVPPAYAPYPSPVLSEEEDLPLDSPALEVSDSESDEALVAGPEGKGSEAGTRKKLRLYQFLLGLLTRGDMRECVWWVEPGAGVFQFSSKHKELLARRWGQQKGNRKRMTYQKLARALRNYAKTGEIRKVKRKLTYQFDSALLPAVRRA
# In short: as §1
# ELK3 = target: T6, ELK3 (Homo sapiens, UniProt P41970 1-407); details: protein: recombinant; tags: N-terminal GST; dsDNA, one strand shown
# T6 sequence: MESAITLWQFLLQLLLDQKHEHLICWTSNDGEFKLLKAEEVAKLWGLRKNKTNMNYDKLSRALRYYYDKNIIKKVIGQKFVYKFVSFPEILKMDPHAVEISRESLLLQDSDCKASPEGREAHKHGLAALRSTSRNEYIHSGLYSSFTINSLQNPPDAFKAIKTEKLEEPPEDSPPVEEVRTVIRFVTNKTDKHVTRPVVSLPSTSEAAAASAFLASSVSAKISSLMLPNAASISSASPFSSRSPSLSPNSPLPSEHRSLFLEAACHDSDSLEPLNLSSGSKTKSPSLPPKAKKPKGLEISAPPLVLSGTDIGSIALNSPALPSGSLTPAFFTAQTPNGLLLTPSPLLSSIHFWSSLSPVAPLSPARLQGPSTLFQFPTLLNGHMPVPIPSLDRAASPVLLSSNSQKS
# In short: as §1
# FEV = target: T7, FEV (Homo sapiens, UniProt Q99581 1-238); details: protein: recombinant; tags: N-terminal GST; dsDNA, one strand shown
# T7 sequence: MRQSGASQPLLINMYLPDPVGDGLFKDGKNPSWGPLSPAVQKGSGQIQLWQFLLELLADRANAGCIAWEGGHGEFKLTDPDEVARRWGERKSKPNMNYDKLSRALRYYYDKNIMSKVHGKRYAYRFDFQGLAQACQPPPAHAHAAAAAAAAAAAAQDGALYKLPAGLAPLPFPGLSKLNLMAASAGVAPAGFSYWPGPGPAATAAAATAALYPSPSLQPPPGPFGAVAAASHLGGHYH
# In short: as §1
# ETV5 = ETV5 (Homo sapiens, UniProt P41161 1-510); details: protein: recombinant; tags: N-terminal GST; dsDNA, one strand shown
# ETV5, sequence (P41161 whole entry): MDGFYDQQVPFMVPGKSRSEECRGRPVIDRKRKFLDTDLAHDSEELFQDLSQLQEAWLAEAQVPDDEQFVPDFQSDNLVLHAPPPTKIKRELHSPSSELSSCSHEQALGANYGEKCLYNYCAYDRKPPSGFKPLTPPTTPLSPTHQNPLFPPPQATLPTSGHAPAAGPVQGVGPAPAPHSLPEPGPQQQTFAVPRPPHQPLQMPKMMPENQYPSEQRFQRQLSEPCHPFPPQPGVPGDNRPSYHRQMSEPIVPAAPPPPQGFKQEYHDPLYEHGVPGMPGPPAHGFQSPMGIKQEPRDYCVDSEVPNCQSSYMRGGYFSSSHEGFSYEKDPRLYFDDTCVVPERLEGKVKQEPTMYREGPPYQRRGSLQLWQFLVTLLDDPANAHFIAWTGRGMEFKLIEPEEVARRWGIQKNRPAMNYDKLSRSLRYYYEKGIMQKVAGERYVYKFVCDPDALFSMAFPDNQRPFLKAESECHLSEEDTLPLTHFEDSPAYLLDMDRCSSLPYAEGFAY
# In short: as §1
# HSF1 = HSF1 (Homo sapiens, UniProt Q00613 1-529); details: protein: recombinant; tags: N-terminal GST; chain copies: 3; dsDNA, one strand shown
# HSF1, sequence (Q00613 whole entry): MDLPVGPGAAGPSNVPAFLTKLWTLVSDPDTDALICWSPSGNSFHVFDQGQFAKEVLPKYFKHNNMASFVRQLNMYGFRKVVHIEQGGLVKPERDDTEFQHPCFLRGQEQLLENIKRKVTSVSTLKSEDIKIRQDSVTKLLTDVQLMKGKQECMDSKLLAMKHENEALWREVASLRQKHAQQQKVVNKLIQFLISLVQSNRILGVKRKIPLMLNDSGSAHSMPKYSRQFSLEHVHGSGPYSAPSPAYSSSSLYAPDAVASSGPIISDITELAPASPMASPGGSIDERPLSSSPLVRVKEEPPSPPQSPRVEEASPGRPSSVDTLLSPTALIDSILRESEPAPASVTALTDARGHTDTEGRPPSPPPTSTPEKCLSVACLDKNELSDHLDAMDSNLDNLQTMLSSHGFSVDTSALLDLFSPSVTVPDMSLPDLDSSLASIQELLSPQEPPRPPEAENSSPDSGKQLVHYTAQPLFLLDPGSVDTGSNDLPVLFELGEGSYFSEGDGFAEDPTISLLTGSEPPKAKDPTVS
# In short: as §1
# SPIC = target: T8, SPIC (Homo sapiens, UniProt Q8N5J4 1-248); details: protein: recombinant; tags: N-terminal GST; dsDNA, one strand shown
# T8 sequence: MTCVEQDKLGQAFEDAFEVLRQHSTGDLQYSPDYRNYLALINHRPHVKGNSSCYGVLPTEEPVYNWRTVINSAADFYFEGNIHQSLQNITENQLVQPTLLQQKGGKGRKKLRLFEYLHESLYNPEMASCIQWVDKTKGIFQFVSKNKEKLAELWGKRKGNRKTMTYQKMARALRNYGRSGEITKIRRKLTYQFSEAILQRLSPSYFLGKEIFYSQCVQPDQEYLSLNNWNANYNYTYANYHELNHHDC
# In short: as §1
# ELF4 = ELF4 (Homo sapiens, UniProt Q99607 1-663); details: protein: recombinant; tags: N-terminal GST; dsDNA, one strand shown
# ELF4, sequence (Q99607 whole entry): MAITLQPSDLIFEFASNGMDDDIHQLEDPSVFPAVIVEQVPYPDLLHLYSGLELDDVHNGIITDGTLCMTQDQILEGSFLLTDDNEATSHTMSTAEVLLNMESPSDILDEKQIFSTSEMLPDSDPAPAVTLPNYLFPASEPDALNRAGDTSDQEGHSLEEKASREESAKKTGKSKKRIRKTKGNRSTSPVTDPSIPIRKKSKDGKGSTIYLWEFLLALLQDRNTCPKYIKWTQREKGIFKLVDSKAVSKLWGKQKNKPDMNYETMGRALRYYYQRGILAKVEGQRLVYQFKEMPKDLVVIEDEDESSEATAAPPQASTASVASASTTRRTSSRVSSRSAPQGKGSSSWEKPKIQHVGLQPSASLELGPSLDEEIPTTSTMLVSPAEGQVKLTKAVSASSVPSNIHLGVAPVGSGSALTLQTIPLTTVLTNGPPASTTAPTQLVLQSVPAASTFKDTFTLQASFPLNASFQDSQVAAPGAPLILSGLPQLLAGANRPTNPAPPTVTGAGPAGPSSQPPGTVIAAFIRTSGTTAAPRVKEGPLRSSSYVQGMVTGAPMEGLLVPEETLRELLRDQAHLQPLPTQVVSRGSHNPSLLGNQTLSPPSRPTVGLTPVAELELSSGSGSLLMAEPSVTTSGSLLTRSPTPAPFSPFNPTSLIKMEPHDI
# In short: as §1
# ELK4 = target: T9, ELK4 (Homo sapiens, UniProt P28324-2 1-405); details: protein: recombinant; tags: N-terminal GST; dsDNA, one strand shown
# T9 sequence: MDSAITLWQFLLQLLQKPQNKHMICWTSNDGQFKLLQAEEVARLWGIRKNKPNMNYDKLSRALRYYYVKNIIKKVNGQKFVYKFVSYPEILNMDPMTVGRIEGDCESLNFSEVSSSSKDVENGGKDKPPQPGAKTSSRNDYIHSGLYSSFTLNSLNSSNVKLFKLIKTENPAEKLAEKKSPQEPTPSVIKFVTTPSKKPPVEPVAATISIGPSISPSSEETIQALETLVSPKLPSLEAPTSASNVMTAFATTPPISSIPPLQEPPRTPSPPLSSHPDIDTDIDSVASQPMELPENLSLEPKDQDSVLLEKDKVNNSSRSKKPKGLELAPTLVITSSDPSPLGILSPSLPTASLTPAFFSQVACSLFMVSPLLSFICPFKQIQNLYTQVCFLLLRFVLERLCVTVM
# In short: as §1
# ETV2 = target: T10, ETV2 (Homo sapiens, UniProt O00321 1-342); details: protein: recombinant; tags: N-terminal GST; dsDNA, one strand shown
# T10 sequence: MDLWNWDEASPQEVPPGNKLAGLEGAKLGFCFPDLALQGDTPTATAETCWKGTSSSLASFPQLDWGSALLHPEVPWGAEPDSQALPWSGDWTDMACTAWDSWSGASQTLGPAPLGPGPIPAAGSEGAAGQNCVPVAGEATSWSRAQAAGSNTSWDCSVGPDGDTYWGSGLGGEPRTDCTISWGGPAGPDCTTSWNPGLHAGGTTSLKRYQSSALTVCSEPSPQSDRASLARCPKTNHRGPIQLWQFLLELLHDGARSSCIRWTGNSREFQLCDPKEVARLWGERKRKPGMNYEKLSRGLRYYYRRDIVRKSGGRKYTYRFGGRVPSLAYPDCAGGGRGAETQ
# In short: as §1
# ELF3 = target: T11, ELF3 (Homo sapiens, UniProt P78545 1-371); details: protein: recombinant; tags: N-terminal GST; dsDNA, one strand shown
# T11 sequence: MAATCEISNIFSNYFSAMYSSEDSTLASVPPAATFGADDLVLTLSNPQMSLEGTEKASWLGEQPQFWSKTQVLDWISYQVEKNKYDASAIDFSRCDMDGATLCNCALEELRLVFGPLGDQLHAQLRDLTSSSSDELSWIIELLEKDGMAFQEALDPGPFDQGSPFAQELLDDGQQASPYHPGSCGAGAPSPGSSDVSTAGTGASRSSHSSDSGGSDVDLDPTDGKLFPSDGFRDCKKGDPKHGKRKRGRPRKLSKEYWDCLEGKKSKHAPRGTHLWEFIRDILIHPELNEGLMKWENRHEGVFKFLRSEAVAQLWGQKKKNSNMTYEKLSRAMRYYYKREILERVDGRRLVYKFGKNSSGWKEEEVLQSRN
# In short: as §1
# CRX = CRX (Homo sapiens, UniProt O43186 1-299); details: protein: recombinant; tags: N-terminal GST; dsDNA, one strand shown
# CRX, sequence (O43186 whole entry): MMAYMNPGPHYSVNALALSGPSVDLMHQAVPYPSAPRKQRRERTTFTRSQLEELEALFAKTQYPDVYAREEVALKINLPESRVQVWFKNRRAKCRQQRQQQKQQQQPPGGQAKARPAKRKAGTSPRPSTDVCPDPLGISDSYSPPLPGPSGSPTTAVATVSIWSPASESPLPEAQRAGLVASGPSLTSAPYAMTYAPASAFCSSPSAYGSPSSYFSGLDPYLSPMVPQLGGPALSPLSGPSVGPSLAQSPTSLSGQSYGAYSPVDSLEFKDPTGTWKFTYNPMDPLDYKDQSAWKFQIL
# In short: as §1
# ETV1 = ETV1 (Homo sapiens, UniProt P50549 1-477); details: protein: recombinant; tags: N-terminal GST; dsDNA, one strand shown
# ETV1, sequence (P50549 whole entry): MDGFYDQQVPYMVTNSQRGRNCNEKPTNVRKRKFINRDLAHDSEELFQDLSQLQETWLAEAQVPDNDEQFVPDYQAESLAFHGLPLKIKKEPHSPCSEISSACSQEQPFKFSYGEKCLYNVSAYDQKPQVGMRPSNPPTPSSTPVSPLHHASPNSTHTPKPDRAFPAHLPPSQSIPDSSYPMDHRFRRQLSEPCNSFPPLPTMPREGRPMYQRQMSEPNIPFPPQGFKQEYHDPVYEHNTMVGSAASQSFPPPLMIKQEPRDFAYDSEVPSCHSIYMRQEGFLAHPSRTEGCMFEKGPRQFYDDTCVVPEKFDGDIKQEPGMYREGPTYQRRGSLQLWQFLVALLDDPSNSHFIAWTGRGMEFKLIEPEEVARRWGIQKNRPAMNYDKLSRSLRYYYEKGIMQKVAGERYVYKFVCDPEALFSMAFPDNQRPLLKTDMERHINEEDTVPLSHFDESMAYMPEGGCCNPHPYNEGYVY
# In short: as §1
sequence,measurement,setting,value
GAAAAT,binding signal,FLI1,"1.16 fold enrichment (6-mer frequency, TF over GST control)"
same,binding signal,ELK1,"1.07 fold enrichment (6-mer frequency, TF over GST control)"
same,binding signal,GABPA,"1.16 fold enrichment (6-mer frequency, TF over GST control)"
same,binding signal,ERG,"1.07 fold enrichment (6-mer frequency, TF over GST control)"
same,binding signal,ELF1,"1.04 fold enrichment (6-mer frequency, TF over GST control)"
same,binding signal,EHF,"1.14 fold enrichment (6-mer frequency, TF over GST control)"
same,binding signal,SPI1,"1.14 fold enrichment (6-mer frequency, TF over GST control)"
same,binding signal,SPIB,"1.18 fold enrichment (6-mer frequency, TF over GST control)"
same,binding signal,ELK3,"1.04 fold enrichment (6-mer frequency, TF over GST control)"
same,binding signal,FEV,"1.07 fold enrichment (6-mer frequency, TF over GST control)"
same,binding signal,ETV5,"1.16 fold enrichment (6-mer frequency, TF over GST control)"
same,binding signal,HSF1,"1.49 fold enrichment (6-mer frequency, TF over GST control)"
same,binding signal,SPIC,"1.09 fold enrichment (6-mer frequency, TF over GST control)"
same,binding signal,ELF4,"1.14 fold enrichment (6-mer frequency, TF over GST control)"
same,binding signal,ELK4,"1.01 fold enrichment (6-mer frequency, TF over GST control)"
same,binding signal,ETV2,"1.17 fold enrichment (6-mer frequency, TF over GST control)"
same,binding signal,ELF3,"1.09 fold enrichment (6-mer frequency, TF over GST control)"
same,binding signal,CRX,"1.2 fold enrichment (6-mer frequency, TF over GST control)"
same,binding signal,ETV1,"1.02 fold enrichment (6-mer frequency, TF over GST control)"
